Data as given in the supplement of paper PMC9948646.
Unmarked numbers belong to inactive results.

test system: gramicidin D channels in DC22:1PC lipid vesicles (bilayer-modifying potency); experiment: initial Tl+ fluorescence quench rate relative to no-drug control (NormRate, gramicidin monomer-dimer shift) (ratio (fold of control)); higher = stronger bilayer-modifying effect (equilibrium shifted toward conducting dimers), active = 1.5 or more; settings: 10 µM; lipid concentration 50 µM; temperature: 25 °C
Procedure: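 Stopped-flow fluorescence quench assay: ANTS-loaded DC22:1PC large unilamellar vesicles doped with gramicidin D (1:2000), 50 µM lipid, equilibrated 10 min with 10 µM drug (0.1% DMSO), mixed with Tl+ quench buffer at 25°C. Initial quench rate (Tl+ influx) was fitted with a modified stretched exponential and normalised to the no-drug control rate (NormRate); duplicates from two independent LUV preparations (triplicates for 7 drugs).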

SMILES	initial Tl+ fluorescence quench rate
[H]/N=C(/N)c1ccc(-c2cc(-c3ccccc3)on2)cc1	1.08
N#Cc1ccc(-c2cnc(N)c(-c3ccc(C(N)=O)cc3)n2)cc1	1.28
CCc1c(C)nc(-n2nc(C)cc2NC(=O)c2ccccc2SC)[nH]c1=O	1.2
CC(C)(C)C(=O)N(CCCCCCN1C[C@H](O)[C@@H](O)[C@H](O)[C@H]1CO)C1CCCCCC1	1.15
CNc1cc(C)nc([C@@H]2CN(C(=O)c3n[nH]c4ccccc34)CCO2)c1	1.11
C[C@H]1COc2c(N3CCN(C)CC3)c(F)cc3c(=O)c(C(=O)O)cn1c23	1.04
Clc1cccc([C@@H](c2ccc(CN3CCNCC3)cc2)n2ccnc2)c1	1.17
COc1ccc(Cn2cnc3c(-c4ccco4)nc(Cl)nc32)cc1	1.59 (active)
CCn1ncc2c(NC3CCOCC3)c(CNC(=O)c3ccnn3C)c(C)nc21	1.07
Cc1cc(OCC(=O)Nc2ccc(C(C)C)cc2)n(C)c(=O)c1C#N	1.25
Cc1cc(C)nc(-n2nc(C)cc2Nc2ccccc2)n1	1.32
CC(C)n1ncc2c(C(=O)NC[C@H](c3cccs3)N3CCOCC3)cc(-c3ccccc3)nc21	2.74 (active)
CCc1ccc([C@@H]2C[C@H](C(F)(F)F)n3ncc(C(=O)NCc4ccc(OC)cc4)c3N2)cc1	4.55 (active)
CCc1nc2ccc(Cl)cn2c1C(=O)NCc1ccc(N2CCC(c3ccc(OC(F)(F)F)cc3)CC2)cc1	1.09
c1ccc(Oc2ccc(-c3cncc(-c4ccc5[nH]ccc5c4)n3)cc2)cc1	1.69 (active)
c1ccc(Oc2ccc(-c3cc(CN4CCOCC4)[nH]n3)cc2)cc1	1.7 (active)
[H]/N=C(\N)N[C@H]1[C@@H](O)[C@@H](O)[C@H](O[C@H]2O[C@H](C)[C@](O)(C=O)[C@H]2O[C@H]2O[C@@H](CO)[C@@H](O)[C@@H](O)[C@@H]2NC)[C@@H](N/C(N)=N/[H])[C@H]1O	1.05
OC[C@H]1O[C@@H](n2c3ccc(Cl)cc3c3c(-c4cc5ccccc5o4)ncnc32)[C@H](O)[C@H]1O	3.52 (active)
Cc1cc(NC(=O)c2ccc(Oc3ccc(Cl)cc3O)o2)no1	1.11
CNC(=O)[C@@H]1Cc2c([nH]c3cc(Cl)ccc23)C2(CCN(CCc3ccccc3)CC2)N1	2.52 (active)

SMILES	initial Tl+ fluorescence quench rate
Cc1nn(C(=O)Nc2cccc(C(F)(F)F)c2)c(C)c1Sc1ncccn1	2 (active)
CN1CCC(c2cc(-c3ccncc3)c(-c3ccc(F)cc3)[nH]2)CC1	1.03
O=C(NCCc1ccccc1)c1cc(-c2cccnc2)cnc1NCC1CC1	2 (active)
C[C@@H](c1cc(Cl)cc(Cl)c1)N(C)c1ncc2c(N)nc(N)nc2n1	2.71 (active)
O=C(Nc1ccnc(-c2cccnc2)n1)c1cc(C(F)(F)F)cc(C(F)(F)F)c1	1.2
Cn1ncc2c(N3CCOCC3)nc(NCCc3c[nH]c4ccccc34)nc21	3.03 (active)
Cc1nc(-c2ccccn2)nc(N2CC[C@@H](Cc3ccccc3)C2)c1Cl	3.57 (active)
Cc1cc(C)n(-c2ccc(NC(=O)C3CCN(Cc4cnc(C)s4)CC3)cc2)n1	1.01
O=C(Nc1ccc(C(F)(F)F)c(C(F)(F)F)c1)c1cc(Cl)ccc1O	2.9 (active)
FC(F)(F)c1nnc2ccc(Cl)nn12	1.02
CS(=O)(=O)c1cccc(-c2cnc3[nH]cc(-c4ccc(CCC(=O)O)cc4)c3c2)c1	1.09
O=C(NCCN1CCCC1)c1cc(NCCCCN2CCC(F)(F)CC2)nc2ccc(Cl)cc12	1.92 (active)
Cc1nnc(NCc2cccc(Cl)c2)c2ccccc12	1.05
Cc1ccccc1C(=O)N1N=C(Nc2ccccc2)SC1(C)C	2.12 (active)
CCCn1c(CNc2ccccc2O)nc2ccccc21	1.05
CS(=O)(=O)N1CCC(CCn2nc(Cc3cccc4ccccc34)c3c(N)ncnc32)CC1	1.95 (active)
C[C@H]1CCCN(C(=O)[C@H](C)Nc2cc(Cl)ccc2N2CCOCC2)C1	1.23
Cc1nc(-c2cccc(NCc3ccccc3)c2)[nH]c1C	1.24
CCN(CC)C(=O)N1CCN(C)CC1	1.1
Cc1ccc2c(c1C)NC(=O)[C@@]21NN=C(c2ccccc2)S1	1.38
